Several values for one entry are separate records, joined by “and”; a condition that tells them apart may be missing. Identical values can stand only once. Results filed as inconclusive are left out. Activity calls are given as the source filed them. Unless noted, calls follow the shape of the dose curve; as a rule, active = well fitted curve in the direction sought with a large enough effect; inconclusive = small, poorly fitted or top-dose-only effect, or another doubt; inactive = no such curve, though single readings can be large; an effect the other way counts as inactive or inconclusive.
What was measured:
[1] = target: Cellular tumor antigen p53 (Homo sapiens) (UniProt P04637); assay: Primary qHTS for small molecule compounds that upregulate eGFP-tagged delta133p53alpha (in N-terminal) cells. (AID 2060322); conditions: NCI-H358 eGFP-delta133p53alpha fluorescence, 24 h; activation: stronger effect = higher value; also: nearly all actives have a fitted effect of over 75% in size; also: potency is read from the fitted curve at half-maximal effect;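 as to activation: cells pre-induced with doxycycline then dosed without doxycycline; series mostly up to about 56 µM; 0% = DMSO vehicle and 100% = reference activator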
Sequence of Cellular tumor antigen p53 (Homo sapiens) (P04637 whole entry, looked up): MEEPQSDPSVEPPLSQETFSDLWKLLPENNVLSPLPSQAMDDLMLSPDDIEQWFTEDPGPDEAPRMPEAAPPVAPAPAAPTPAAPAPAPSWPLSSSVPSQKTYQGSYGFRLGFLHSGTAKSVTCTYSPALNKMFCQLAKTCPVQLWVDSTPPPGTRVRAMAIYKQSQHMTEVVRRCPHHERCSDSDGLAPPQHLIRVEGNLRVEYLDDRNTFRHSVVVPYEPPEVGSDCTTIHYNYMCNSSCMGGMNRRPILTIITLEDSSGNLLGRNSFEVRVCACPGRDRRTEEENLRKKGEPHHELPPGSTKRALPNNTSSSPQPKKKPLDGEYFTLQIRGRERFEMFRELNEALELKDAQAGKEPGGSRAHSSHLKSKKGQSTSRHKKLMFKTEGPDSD
Outline: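 NCI-H358 cells pre-induced 24 h with 10 ng/ml doxycycline for eGFP-delta133p53alpha, plated dox-free and exposed 24 h at 37C to titrated compounds. Fixed, Hoechst-stained; gated GFP peak intensity by laser scanning cytometry, normalized to DMSO (0%) and 57.5 uM 5-azacytidine (100%).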

[2] = target: Aldehyde dehydrogenase, mitochondrial (Homo sapiens) (UniProt P05091); assay: qHTS for Inhibitors of the Aldehyde Dehydrogenase Family (ALDH2) Confirmatory screens (AID 2061303; active = well fitted inhibition curve with a large enough effect; title and protocol of this record describe different tests; also: nearly all actives have a fitted effect of over 45% in size; also: potency is read from the fitted curve at half-maximal effect)
[3] = qHTS for Inhibitors of the Aldehyde Dehydrogenase Family (ALDH1A2, ALDH1A3, ALDH2, ALDH3A1) (AID 2061307); also: nearly all actives have a fitted effect of over 50% in size
[4] = target: Aldehyde dehydrogenase, mitochondrial (Homo sapiens) (UniProt P05091); assay: qHTS for Inhibitors of the Aldehyde Dehydrogenase Family (ALDH2) Primary screen (AID 2061308); also: nearly all actives have a fitted effect of over 55% in size; also: potency is read from the fitted curve at half-maximal effect
[5] = target: Aldehyde dehydrogenase, mitochondrial (Homo sapiens) (UniProt P05091); assay: qHTS for Inhibitors of the Aldehyde Dehydrogenase Family (ALDH2) Validation screens (AID 2061302; active = well fitted inhibition curve with a large enough effect; title and protocol of this record describe different tests;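 also: plate controls were DMSO vehicle for no effect and maximal DPI positive control response for full effect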)
[6] = target: Retinaldehyde dehydrogenase 3 (Homo sapiens) (UniProt P47895); assay: qHTS for Inhibitors of the Aldehyde Dehydrogenase Family (ALDH1A3) Validation screen (AID 2061312); also: % is scaled to controls: 0 for no effect and ±100 for the full control effect; nearly all actives have a fitted effect of over 45% in size
[7] = BET inhibitor-based combinations targeting novel dependencies in MECOM-rearranged (r) AML: UCSD-AML1 cell line (AID 2202235); also: nearly all actives have a fitted effect of over 40% in size; also: potency is read from the fitted curve at half-maximal effect
Outline: (§1)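 Each compound is tested in an 11-point concentration series against 500 seeded cells/well for 48 hr. The luminescent viability signal is normalized to DMSO and blank wells, then reduced to AUC and a cell-line-centred Z-AUC.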

[8] = BET inhibitor-based combinations targeting novel dependencies in MECOM-rearranged (r) AML: AML-194 cell line (AID 2202237;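 also: plate controls were vehicle wells for no effect and wells without cells for full effect; nearly all actives have a fitted effect of over 40% in size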)
Outline: (§2)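 A 48 hr incubation preceded viability reading by CellTiter-Glo, with 15 min room-temperature development. Dose series had 11 points; normalization used DMSO and empty wells; AUC was computed and mean-centered per line as Z-AUC.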

[9] = target: Retinaldehyde dehydrogenase 3 (Homo sapiens) (UniProt P47895); assay: qHTS for Inhibitors of the Aldehyde Dehydrogenase Family (ALDH1A3) Confirmatory screens (AID 2061311); also: nearly all actives have a fitted effect of over 60% in size; also: potency is read from the fitted curve at half-maximal effect
[10] = target: Retinal dehydrogenase 2 (Homo sapiens) (UniProt O94788); assay: qHTS for Inhibitors of the Aldehyde Dehydrogenase Family (ALDH1A2) Confirmation screens (AID 2061314); also: nearly all actives have a fitted effect of over 65% in size; also: potency is read from the fitted curve at half-maximal effect
[11] = target: Retinaldehyde dehydrogenase 3 (Homo sapiens) (UniProt P47895); assay: qHTS for Inhibitors of the Aldehyde Dehydrogenase Family (ALDH1A3) Primary screen (AID 2061315); also: potency is read from the fitted curve at half-maximal effect
[12] = target: Aldehyde dehydrogenase 1A1 (Homo sapiens) (UniProt P00352); assay: qHTS for Inhibitors of the Aldehyde Dehydrogenase Family (ALDH1A1) Confirmatory screens (AID 2061316); also: nearly all actives have a fitted effect of over 65% in size; also: potency is read from the fitted curve at half-maximal effect
[13] = BET inhibitor-based combinations targeting novel dependencies in MECOM-rearranged (r) AML: SET-2 cell line (AID 2202231); conditions: SET-2 AML cells viability, CellTiter-Glo luminescence, 48 h; viability: stronger effect = lower value, concentration not given here; also: nearly all actives have a fitted effect of over 35% in size; also: potency is read from the fitted curve at half-maximal effect;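 as to viability: plate controls were DMSO treated cells for no effect and wells without cells for full effect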
Outline: as §2

[14] = BET inhibitor-based combinations targeting novel dependencies in MECOM-rearranged (r) AML: MV-4-11 cell line (AID 2202233); also: nearly all actives have a fitted effect of over 45% in size; also: potency is read from the fitted curve at half-maximal effect
Outline: as §1

[15] = BET inhibitor-based combinations targeting novel dependencies in MECOM-rearranged (r) AML: HNT-34 cell line (AID 2202234); also: nearly all actives have a fitted effect of over 35% in size; also: potency is read from the fitted curve at half-maximal effect
Outline: as §1

[16] = BET inhibitor-based combinations targeting novel dependencies in MECOM-rearranged (r) AML: AML-191 cell line (AID 2202236; also: nearly all actives have a fitted effect of over 35% in size; also: potency is read from the fitted curve at half-maximal effect)
Outline: as §2

[17] = BET inhibitor-based combinations targeting novel dependencies in MECOM-rearranged (r) AML: OCI-AML3 cell line (AID 2202232); conditions: Potency: OCI-AML3 viability;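 also: series mostly up to about 46 µM; plate controls were DMSO vehicle wells for no effect and wells without cells for full effect; nearly all actives have a fitted effect of over 35% in size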
Outline: as §2

COc1ccc(CCC(=O)c2c(O)cc(O[C@@H]3O[C@H](CO)[C@@H](O)[C@H](O)[C@H]3O[C@@H]3O[C@@H](C)[C@H](O)[C@@H](O)[C@H]3O)cc2O)cc1O
inactive: activation [1] 8.33% | Potency [2] | Potency [3] | Potency [4]

CN(C)CCCN1c2ccccc2CCc2ccc(Cl)cc21
inactive: activation [1] 5.09% and -16.2% | Potency [5] | Potency [6] | Potency [7] | Potency [8]

CCOC(=O)[C@H](CCc1ccccc1)N[C@@H](C)C(=O)N1C(=O)N(C)C[C@H]1C(=O)O
inactive: activation [1] 12.6% and 0.333% | Potency [2] | Potency [3] | Potency [4] | Potency [9] | Potency [10] | Potency [11] | Potency [12]

COc1ccc(NC(=O)N2CCc3c2ccc2ccccc32)cc1N1CCN(C)CC1
inactive: activation [1] 8.59% | Potency [2] | Potency [3] | Potency [4] | Potency [9] | Potency [10] | Potency [12]

O=C(c1cccc(Cl)c1F)N1CCN(Cc2cccc(Nc3nccs3)n2)CC1
active: Potency [9] 35.5 µM
inactive: activation [1] 23.9% | Potency [2] | Potency [3] | Potency [4] | Potency [11]

CC(C)Nc1cc(-c2c[nH]c(C(=O)N[C@H](CO)c3cccc(Cl)c3)c2)c(Cl)cn1
active: Potency [1] 4.26 µM | Potency [13] 20.9 µM | Potency [14] 13.2 µM | Potency [15] 4.68 µM | Potency [7] 7.42 µM | Potency [16] 7.42 µM
inactive: Potency [2] | Potency [3] | Potency [4] | Potency [9] | Potency [11]

C=CC(=O)N1CCCN(c2cc(NCCC(=O)O)nc(-c3ccccn3)n2)CC1
inactive: activation [1] 9.67% | Potency [2] | Potency [3] | Potency [4] | Potency [9] | Potency [11]

CC(=O)N(O)CCCCCN1C(=O)CCC1=O
inactive: activation [1] -6.25% | Potency [2] | Potency [3] | Potency [4] | Potency [9] | Potency [11] | Potency [12]

O=C1C(c2c(O)[nH]c3ccccc23)=Nc2ccccc21
inactive: activation [1] -10.6% and 17.7% | Potency [2] | Potency [3] | Potency [4] | Potency [9] | Potency [11] | Potency [12] | viability [13] 103% | Potency [17] | Potency [15] | Potency [7] | Potency [8]

O=C(O)c1ccc(N2C(=O)/C(=C/c3ccc(-c4ccc([N+](=O)[O-])cc4)o3)C=C2c2ccccc2)cc1
inactive: activation [1] 24.3%
active: Potency [2] 1.59 µM | Potency [3] 11.3 µM | Potency [4] 3.98 µM | Potency [9] 20.1 µM | Potency [10] 5.65 µM | Potency [12] 3.18 µM

CCC(C)C(N)C(=O)NCCN1CCOCC1 (configuration not stated)
inactive: activation [1] 23% | Potency [2] | Potency [3] | Potency [4] | Potency [9] | Potency [10] | Potency [11] | Potency [12]

CC1(C)C[C@H]2C=C(C=O)[C@]3(C(=O)O)C[C@]3(C)[C@H]2C1
inactive: activation [1] 18.8% | Potency [2] | Potency [3] | Potency [4] | Potency [9] | Potency [10] | Potency [11] | Potency [12]

CC(C(=O)O)c1ccc2c(c1)CC(=O)c1ccccc1S2 (configuration not stated)
inactive: activation [1] 0.619% and -1.69% and -1.43% | Potency [2] | Potency [3] | Potency [4] | Potency [9] | Potency [11] | Potency [12] | viability [13] 114% | Potency [14] | Potency [15] | Potency [7] | Potency [16] | Potency [8]

N[C@@]1(C(=O)O)CC[C@H]2[C@H](C(=O)O)[C@H]21
inactive: activation [1] -12.3% | Potency [2] | Potency [3] | Potency [4] | Potency [9] | Potency [10] | Potency [11] | Potency [12]

O=C(O)c1cccc(-c2noc(-c3ccccc3F)n2)c1
inactive: activation [1] 19.2% and 2.33% and 1.9% | Potency [2] | Potency [4] | Potency [10]
active: Potency [3] 0.302 µM | Potency [9] 0.159 µM | Potency [11] 0.316 µM | Potency [13] 20.9 µM | Potency [7] 18.6 µM | Potency [16] 20.9 µM

Clc1cccc(COc2cncc(N3CCNCC3)n2)c1
inactive: activation [1] 14.8% | Potency [2] | Potency [3] | Potency [4] | Potency [9] | Potency [10] | Potency [11] | Potency [12]

CCNC(=O)OC1CCN(c2nncc3cc(OC)c(OC)cc23)CC1
inactive: activation [1] -7.67% | Potency [2] | Potency [3] | Potency [4] | Potency [9] | Potency [10] | Potency [11] | Potency [12]

C[S+](CC[C@H](N)C(=O)[O-])C[C@H]1O[C@@H](n2cnc3c(N)ncnc32)[C@H](O)[C@@H]1O (some centres not stated)
inactive: activation [1] 12.3% | Potency [2] | Potency [3] | Potency [4] | Potency [9] | Potency [10] | Potency [11] | Potency [12]

CCOc1ccc(Cc2nc(-c3c(C)nc4ccccn34)cs2)cc1
active: Potency [2] 12.6 µM | Potency [3] 11.2 µM | Potency [9] 14.1 µM | Potency [12] 6.34 µM
inactive: activation [1] -8.33% | Potency [4] | Potency [11]

O=c1cc(CN2CCOCC2)occ1OCCCCCSc1ccnc2cc(C(F)(F)F)ccc12
active: Potency [3] 22.5 µM
inactive: activation [1] -4.65% and 8.33% | Potency [2] | Potency [4] | Potency [9] | Potency [10] | Potency [11] | Potency [7]

C=C1C(=O)O[C@H]2C[C@@H](C)[C@@H]3CCC(=O)[C@@]3(C)C[C@H]12
active: Potency [1] 10.7 µM | Potency [3] 20.1 µM | Potency [9] 14.2 µM
inactive: Potency [2] | Potency [4] | Potency [10] | Potency [11] | Potency [12]
